The results in this text go back to the supplement of paper PMC6555819.

Holding throughout (assay): PBM binding z-score (relative to random genomic background probes); higher = stronger binding; sequences stand for … in GC…GCGATTGACAGCGTAGAATGAAGG
The test system of assay [1] is FXR:RXRa (NR concentration 270 nM, RXRa partner concentration 90 nM). An outline of the steps:
(§1)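 Binding z-scores were set against random background probes. The data came from custom Agilent 4×180K protein-binding microarrays carrying double-stranded probes with 34-nt variable regions, incubated 1 h with ligand-free nuclear receptor dimers. Partner-specific antibodies detected binding, and scanned fluorescence was regression-normalized.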

Assay [2] concerns LXRa:RXRa (NR concentration 270 nM, RXRa partner concentration 90 nM). The procedure, abridged: as §1
The subject of assay [3] is LXRa homodimer (NR concentration 270 nM). The procedure, abridged:
as §1

Assay [4] relates to LXRb:RXRa (NR concentration 270 nM, RXRa partner concentration 90 nM). The procedure, abridged:
as §1

Assay [5] deals with LXRb homodimer (NR concentration 270 nM). An outline of the steps: as §1
Assay [6] relates to PPARa:RXRa (NR concentration 270 nM, RXRa partner concentration 90 nM). An outline of the steps:
as §1

Assay [7] has as its system PPARg:RXRa (NR concentration 180 nM, RXRa partner concentration 90 nM). An outline of the steps:
as §1

Assay [8] relates to PPARg:RXRa 270nM:90nM, anti-RXR (NR concentration 270 nM, RXRa partner concentration 90 nM). The procedure, abridged:
as §1

Assay [9] has as its system PPARg:RXRa 30nM:10nM, anti-RXR (NR concentration 30 nM, RXRa partner concentration 10 nM). An outline of the steps:
as §1

Assay [10] relates to PPARg:RXRa 90nM:30nM, anti-RXR (NR concentration 90 nM, RXRa partner concentration 30 nM). The procedure, abridged:
as §1

Assay [11] relates to PPARg:RXRa DBDmut IVT, anti-RXR (DBD mutation: RXRa K156A/R161A, NR concentration 270 nM, RXRa partner concentration 90 nM). An outline of the steps:
as §1

The test system of assay [12] is PPARg:RXRa IVT, anti-PPARg (NR concentration 270 nM, RXRa partner concentration 90 nM). An outline of the steps: as §1
In assay [13] the test system is PPARg DBDmut:RXRa IVT, anti-PPARg (DBD mutation: PPARg1 K132A/R137A, NR concentration 270 nM, RXRa partner concentration 90 nM). The procedure, abridged:
as §1

Assay [14] has as its system PPARg DBDmut IVT, anti-PPARg (DBD mutation: PPARg1 K132A/R137A, NR concentration 270 nM). The procedure, abridged:
as §1

The subject of assay [15] is PPARg homodimer (NR concentration 180 nM). The procedure, abridged:
as §1

In assay [16] the test system is PXR:RXRa (NR concentration 270 nM, RXRa partner concentration 90 nM). The procedure, abridged: as §1
Assay [17] has as its system PXR homodimer (NR concentration 270 nM). An outline of the steps:
as §1

In assay [18] the test system is RARa:RXR (NR concentration 270 nM, RXRa partner concentration 90 nM). The procedure, abridged: as §1
Assay [19] deals with RARa homodimer (NR concentration 270 nM). An outline of the steps: as §1
Assay [20] relates to RARb:RXRa (NR concentration 270 nM, RXRa partner concentration 90 nM). The procedure, abridged: as §1

Turning to GCTTACGGGTCAAGGGTTATAGCATGAATAGAAT, the PBM binding z-score was 7 in assay [1]; 4.33 in assay [2]; -0.0628 in assay [3]; 4.68 in [4]; 0.59 in assay [5]; 6.34 in [6]. Further, the PBM binding z-score in [7] was found to be 9.43; in [8], 7.41; in assay [9], 6.16; in assay [10] it was 8.05; in assay [11], 3.76; in [12], 5.31. For the same sequence, the PBM binding z-score came to 1.91 in assay [13]; 1.82 in assay [14]; 3.12 in [15]; 4.69 in assay [16]; 0.12 in assay [17]; 7.06 in assay [18]. Moreover, the PBM binding z-score in [19] is 0.958; in assay [20], 4.27.

On to GCGACTGGGGCATCAACAGGTTACCATAACTTAA, for which the PBM binding z-score is -0.21 in assay [1]; 0.22 in assay [2]; -0.147 in [3]; 1.42 in assay [4]; -0.367 in assay [5]; 1.48 in assay [6]. Further, the PBM binding z-score in assay [7] is 1.15; in assay [8], 0.92; in [9] it was -0.0267; in assay [10], 0.231; in assay [11], 3.85; in assay [12], 3.26. The PBM binding z-score in assay [13] is 0.132; in assay [14], -0.496; in [15], 0.784; in assay [16] it was 0.139; in assay [17] it was -0.425; in assay [18] it was 0.551. Also, the figures for the PBM binding z-score in assay [19] and in assay [20] were -0.516 and 0.911, respectively.

With TATACAGGGTCAAATGCCAGAGTACGAATGTCGA, the PBM binding z-score in [1] came out at 7.66; in assay [2], 6.63; in assay [3] it was 3.82; in assay [4], 5.33; in [5], 3.42; in assay [6] it was 6.33. The PBM binding z-score in assay [7] is 7.57; in assay [8], 6.6; in assay [9], 3.95; in [10], 5.73; in assay [11], 2.62; in assay [12], 4.6. The PBM binding z-score was found to be 3.56 in assay [13]; 3.07 in assay [14]; 3.17 in assay [15]; 4.3 in [16]; 1.12 in assay [17]; 5.47 in assay [18]. Moreover, the PBM binding z-score in assay [19] worked out at 1.22; in [20] it was 4.55.

For CATACAGGGTCAGCTAGGCCAGAGGAGGGACGGC, the PBM binding z-score is 4.49 in assay [1]; 3.1 in [2]; -0.068 in assay [3]; 2.08 in assay [4]; 0.388 in [5]; 4.31 in assay [6]. The PBM binding z-score in assay [7] was found to be 3.63; in assay [8] it was 2.81; in [9] it was 0.595; in [10], 1.67; in assay [11], 0.736; in assay [12] it was 2.07. In addition, the PBM binding z-score in [13] is 1.18; in assay [14] it was 1.1; in [15], 1.66; in assay [16], 2.15; in assay [17] it was -0.08; in assay [18], 3.04. In addition, the PBM binding z-score in [19] stood at 0.169; in [20] it was 4.16.

Consider CCTACTGGGCCAAAAAGGTCAGTGATGCCGATAA, for which the PBM binding z-score in [1] is 1.31; in [2] it was 1.9; in assay [3], 0.693; in assay [4], 2.27; in [5], -0.789; in [6], 3.36. Besides, the PBM binding z-score came out at 2.04 in [7]; 2.9 in [8]; 0.549 in assay [9]; 1.83 in assay [10]; 3.45 in assay [11]; 3.63 in [12]. For the same sequence, the PBM binding z-score was -0.398 in assay [13]; -1.18 in assay [14]; 2.33 in assay [15]; 2.55 in assay [16]; 0.561 in assay [17]; 3.29 in assay [18]. Moreover, the values for the PBM binding z-score in [19] and in assay [20] were 1.18 and 3.67, respectively.

For CTACCAAGGTGAAGAAGGTCGTTGATTACTATTC, the PBM binding z-score in assay [1] is 0.613; in assay [2] it was 0.547; in assay [3], 0.132; in assay [4], 1.33; in assay [5] it was -0.664; in assay [6], 1.95. Also, the PBM binding z-score in assay [7] was 0.281; in [8], 0.572; in assay [9] it was -0.116; in assay [10], 0.36; in assay [11], 1.68; in [12] it was 1.84. The PBM binding z-score in assay [13] was 0.127; in [14], -0.276; in [15], 0.69; in assay [16], 1.53; in assay [17] it was 0.655; in assay [18] it was 1.48. The values for the PBM binding z-score in assay [19] and in [20] were 0.317 and 1.74, respectively.

For CCTACTGGGCCATTCGGAGGTCATTGATCATATG, the PBM binding z-score in assay [1] was 1.8; in [2], 2.8; in assay [3] it was 4.71; in [4], 2.59; in [5], -0.128; in assay [6], 3.01. Also, the PBM binding z-score was found to be 1.38 in assay [7]; 2.45 in assay [8]; 0.304 in [9]; 1.27 in assay [10]; 4.18 in assay [11]; 3.88 in [12]. Moreover, the PBM binding z-score in assay [13] is -0.0532; in [14], -0.182; in [15], 1.81; in assay [16] it was 3.79; in [17], 2.38; in assay [18], 3.45. In addition, the values for the PBM binding z-score in assay [19] and in assay [20] were -0.323 and 2.54, respectively.
